# In all, about 2,300 compounds went through this assay and about 95 (4%) were called active. Not shown: some 17% with an inconclusive outcome. What follows is part of a selection rich in actives, with near analogues and random picks from the rest. Values without a mark were called inactive. Calls follow the shape of the dose curve; as a rule, active = well fitted activation curve with a large enough effect; inconclusive = small, poorly fitted or top-dose-only effect; inactive = flat fitted curve, though single readings scatter.
# Target: D(3) dopamine receptor (Homo sapiens) (UniProt P35462)
# Test: qHTS of D3 Dopamine Receptor Agonist: D3 Dopamine Receptor B-arrestin Agonist Confirmatory Assay; also: nearly all actives have a fitted effect of over 70% in size;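 as to activation: 100% = dopamine control response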
# Settings: DiscoveRx D3 beta-arrestin cells, luminescence, 90 min; series mostly up to 76.9 µM; activation: at the top concentration
# From the text: D3 DARs represent a very important target for the treatment of several neuropsychiatric disorders. Indeed, one of the most promising therapeutic applications for the D3 DAR is in the area of addiction and related disorders. […] These findings have been observed with a number of addictive substances including cocaine, amphetamine, nicotine, and alcohol. […] Increased D3 DAR activity can thus lead to neuroprotective and neurorestorative actions in the CNS. […] This assay is used to confirm the activity of the identified D3 dopamine receptor agonist. Activation is the desired outcome for this assay. NIH Molecular Libraries Probe Production Centers Network [MLPCN] NIH Chemical Genomics Center [NCGC] MLPCN Grant: NS064831 Assay Submitter (PI): David Sibley
# Freshly passaged DiscoveRx D3 cells are plated in 1536 well white, solid bottom plates at a density of 1500 cells/well in 3microl of complete media. After an overnight incubation at 37 degrees C in 5% CO2, cells are loaded with 23nl of test compound from the compound library (as well as dopamine controls) using a 1536 pintool and incubated at 37 degrees C for 90 minutes. Two microliters of DiscoveRx reagent is then added to all cells, and they are incubated for an additional 30 - 60 minutes at room temperature. Following incubation, luminescence is measured on a ViewLux CCD-based luminometer reader using a 20 sec exposure time.
# Potency is read from the fitted curve at half-maximal effect.
# Sequence of D(3) dopamine receptor (Homo sapiens) (P35462 whole entry, looked up): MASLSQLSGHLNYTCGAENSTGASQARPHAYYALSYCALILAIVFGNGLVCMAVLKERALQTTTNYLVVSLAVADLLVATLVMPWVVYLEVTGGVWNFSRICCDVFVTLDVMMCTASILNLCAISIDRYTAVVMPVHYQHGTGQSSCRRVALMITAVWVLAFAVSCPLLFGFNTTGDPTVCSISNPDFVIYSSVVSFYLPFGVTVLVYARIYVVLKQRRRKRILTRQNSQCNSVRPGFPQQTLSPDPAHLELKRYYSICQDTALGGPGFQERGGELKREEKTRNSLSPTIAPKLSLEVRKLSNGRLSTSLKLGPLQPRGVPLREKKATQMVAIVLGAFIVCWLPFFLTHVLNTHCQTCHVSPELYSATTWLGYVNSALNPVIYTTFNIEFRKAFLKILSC
SMILES,activation,Potency
O=C(CCCn1c(=O)[nH]c2cc(Cl)ccc2c1=O)NCCN1CCN(c2ccccc2)CC1,-3.42%,–
[O-][N+]12CCCCC1CCCC2CO (configuration not stated),-6.66%,–
COc1cccc(OC)c1OCCN1CCN(C(=O)c2ccco2)CC1,–,0.631 µM (active)
O=C(c1ccccc1)c1ccc(OCC(O)CN2CCCC2)cc1 (configuration not stated),1.27%,–
OC(COCc1ccco1)CN1CCN(c2ccccc2)CC1 (configuration not stated),-3.53%,–
CNC(=O)NC(=O)C(C)N1CCN(C/C=C/c2ccccc2)CC1 (configuration not stated),8.09%,–
CS/C(=C\C(=O)c1ccco1)Nc1ccccc1Cl,-7.46%,–
O=C(CNCc1cccs1)Nc1cc(S(=O)(=O)N2CCCC2)ccc1Cl,–,17.8 µM (active)
Cn1c(C(=O)NCCCN2CCN(c3cccc(Cl)c3)CC2)cc2c(=O)n(C)c3ccccc3c21,-22%,–
Cc1ccc(O)c(-c2cc(C(=O)Nc3c(C)n(C)n(-c4ccccc4)c3=O)[nH]n2)c1,0.15%,–
CC(=O)OC(C)C[N+](C)(C)C (configuration not stated),-10%,–
O=C(c1ccc2c(c1)OCCO2)C1CCN(S(=O)(=O)c2cccc(F)c2)CC1,-8.28%,–
O=C(CSC1CC(=O)N(CCc2ccccc2)C1=O)Nc1ccc(Cl)cc1 (configuration not stated),-1.08%,–
CC(C)(C)n1ncc2c(=O)n(Cc3c(Cl)cccc3Br)cnc21,7.37%,–
Cc1cccc(OCC(=O)NCC(=O)N/N=C/c2ccc(N(C)C)cc2)c1,-8.89%,–
O=C(CCn1c(=O)[nH]c2ccccc2c1=O)NCCCN1CCN(c2cccc(Cl)c2)CC1,3.76%,–
O=C1C=C(c2cccc(Br)c2)C[C@@H](c2ccc(F)cc2)C1,-9.8%,–
CS(=O)(=O)N1CCC(C(=O)N2CCN(c3ccccc3)CC2)CC1,11.2%,–
O=C(Nc1ccc(F)cc1F)N1CCCN(CCOc2ccccc2)CC1,-3.15%,–
Cc1c(CN2CC[C@@H](N3CCN(c4ccccn4)CC3)[C@H](O)C2)[nH]c2ccc(F)cc12,–,28.2 µM (active)
O=C(Cc1csc(Nc2nc(=S)[nH]c3ccccc23)n1)NCCCN1CCN(c2cccc(Cl)c2)CC1,-8.61%,–
OCC[C@H]1C[C@H](O)[C@@H](O)[C@]2(Cc3ccccc3CO2)O1,-5.36%,–
Nc1nonc1-n1nnc(C(=O)N/N=C/c2ccc(Cl)cc2)c1-c1ccc2c(c1)OCO2,0.0552%,–

SMILES,activation,Potency
O=C(c1c(Cl)cccc1Cl)N1CCN(c2cccc3[nH]ccc23)CC1,15%,–
CCn1c(=O)n(CC)c2cc(N3CCCC3)c(NC(=O)c3ccccc3Br)cc21,-1.66%,–
O=c1cc(CCl)nc2scc(-c3ccccc3)n12,-6.56%,–
Cc1cc(C)c(/C=C2\C(=O)Nc3ccccc32)[nH]1,-20.8%,–
OC(COc1cccc2ccccc12)CN1CCN(c2ccccn2)CC1 (configuration not stated),–,8.91 µM (active)
CC(=O)Nc1ccc(OCC(O)CN2CCN(c3ccccc3Cl)CC2)cc1 (configuration not stated),-5.41%,–
CCn1c(=O)cc(OCC(=O)NCCCN2CCN(c3cccc(Cl)c3)CC2)c2ccccc21,-0.221%,–
COc1ccc([C@H]2CC(=O)C=C(c3ccc(OC(F)(F)F)cc3)C2)cc1OC,-7.65%,–
CCCCC(=O)NNC(=S)NC(=O)C(c1ccccc1)c1ccccc1,-17.9%,–
Cc1n[nH]c(C)c1S(=O)(=O)N1CCCC(C(=O)NCC2COc3ccccc3O2)C1 (configuration not stated),5.77%,–
O=C(C1CC(=O)N(c2ccc(F)cc2)C1)N1CCN(c2ccccc2)CC1 (configuration not stated),-1.88%,–
CC(=C1C(=O)c2ccccc2C1=O)N1CCN(c2ccccn2)CC1,7.68%,–
O=c1oc(-c2ccccc2NS(=O)(=O)c2ccc(Cl)cc2)nc2ccccc12,-0.248%,–
NS(=O)(=O)c1ccc(CCNC(=O)NC2CCCCC2)cc1,-9.36%,–
O=C1c2ccccc2S(=O)(=O)N1CC(O)Cn1c2ccccc2c2ccccc21 (configuration not stated),7.56%,–
CC(CCc1ccccc1)NCC(O)c1cccc([N+](=O)[O-])c1 (configuration not stated),-0.828%,–
O=C(Nc1cccnc1Cl)c1cc(-c2cccc(Cl)c2)on1,-7.51%,–
O=C(c1c(F)cccc1F)N1CCN(S(=O)(=O)c2ccc3c(c2)OCCO3)CC1,0.221%,–
COc1ccc(N2CCN(Cc3cc(=O)oc4ccc5ccccc5c34)CC2)cc1,-2.9%,–
Cc1cc(C(=O)NNC(=O)c2ccccc2O)c(C)o1,-3.17%,–
O=C(CCN1CCN(C/C=C/c2ccccc2)CC1)Nc1ccccc1Cl,20%,–
CC[C@H](C)C(=O)N[C@H]1CCCN1C(=O)/C=C/c1ccccc1,-7.23%,–
COc1ccc(NC(C)=O)cc1NC(=O)CN1CCN(c2ccccn2)CC1,15.7%,–

SMILES,activation,Potency
O=C(O[C@H]1[C@H](Cc2ccccc2)NS(=O)(=O)[C@H]2C[C@@H]3C=C[C@]12O3)c1ccc([N+](=O)[O-])cc1,-6.96%,–
Cc1ccccc1Nc1nc(N)nc(CN2CCN(c3ccccn3)CC2)n1,-7.76%,–
CN1CCC(CN)(N2CCN(c3ccccc3)CC2)CC1,8.81%,–
O=S(=O)(c1ccc(F)cc1)N1CC=C(c2ccccc2)CC1,13.2%,–
CCN(CCCNC(=O)c1ccc2c(c1)NC(=O)CN2C)c1cccc(C)c1,9.36%,–
CCOC(=O)[C@H]1[C@H]2COc3ccc(C)cc3[C@@H]2N2C(=O)CN(Cc3ccc(F)cc3)C(=O)[C@@]12C,-4.45%,–
O=C(CN1CCN(c2ccccn2)CC1)NC1CCCCC1,1.52%,–
O=C(NC1CCCCC1)c1ccc2c(=O)n(CC3CCCO3)c(=O)[nH]c2c1 (configuration not stated),5.22%,–
Cc1cc(C)n2nc(C(=O)N3CCN(Cc4ccc5c(c4)OCO5)CC3)nc2n1,3%,–
Cc1ccc(S(=O)(=O)N2CC(O)C[C@H]2C(=O)OCC(=O)Nc2ccc(N3CCOCC3)cc2)cc1C (some centres not stated),-0.304%,–
CN(C)CCOC(=O)C(c1ccccc1)C1(O)CCCC1 (configuration not stated),-3.48%,–
O=C1CC[C@H](O)CCN1[C@H](CSc1ccc(Br)cc1)Cc1ccccc1,-4.53%,–
CCn1cc(C(=O)N2CCN(Cc3ccc4c(c3)OCO4)CC2)c2cc(OC)c(OC)cc2c1=O,8.46%,–
COc1cc(OC)c2ccc(=O)oc2c1C(CCN1CCN(c2ccccc2)CC1)c1ccc2c(c1)OCO2 (configuration not stated),25.2%,–
CCC(=O)Nc1ccc(C(=O)N2CCN(C(=O)c3ccco3)CC2)cc1,-6.56%,–
O=C(CN1CCN(c2ncccn2)CC1)Nc1ccccc1C(F)(F)F,7.45%,–
O=C(CC1NCCc2ccccc21)Nc1cccc(Cl)c1 (configuration not stated),-14.9%,–
COc1ccc(C2NC(=O)C(=O)/C2=C(\O)c2ccc(Cl)cc2)cc1OC (configuration not stated),-9.76%,–
O=C(NCCCN1CCN(c2ccccc2F)CC1)C1CCC(=O)N1C1CCCCC1 (configuration not stated),3.35%,–
CN(CCO)S(=O)(=O)c1ccc2c(c1)C(=O)c1cc(S(=O)(=O)N(C)CCO)ccc1-2,19.8%,–
COc1ccc(S(=O)(=O)N2CCSCC2)cc1,-5.06%,–
